# Reference: ChEMBL document CHEMBL4513135, “CO-ADD screening of IQOG CSIS (Spain) compounds”
# Values joined by “and” are separate entries in the source; they are usually repeats but may differ in a detail not shown here. Identical values can stand only once. Potency and affinity values are given separately.
# Columns and labels:
# Staphylococcus aureus = settings: Concentration 32 ug.mL-1, ASSAY_TEST Inhibition of Bacterial Growth, detection method Absorption (OD600), MEDIA CAMHB, plate type 384well, NBS, CORNING #3640, time 18 hr
# Escherichia coli = settings: Concentration 32 ug.mL-1, ASSAY_TEST Inhibition of Bacterial Growth, detection method Absorption (OD600), MEDIA CAMHB, plate type 384well, NBS, CORNING #3640, time 18 hr
compound,measurement,setting,value
Nc1n[nH]c2c1C(c1ccccc1)CC(=O)N2 (configuration not stated),Inhibition,Staphylococcus aureus,40.09%
same,Inhibition,Escherichia coli,-4.9%
N#Cc1cc2c(N)c3c(nc2nc1Cl)CCCC3,Inhibition,Staphylococcus aureus,35.71%
same,Inhibition,Escherichia coli,-0.19%
O=C1NC(=S)N/C1=C\c1c[nH]c2ccccc12,Inhibition,Staphylococcus aureus,7.26%
same,Inhibition,Escherichia coli,6.43%
COc1ccc(C2c3ccc4ccccc4c3Oc3nc4c(c(N)c32)CCCC4)c(OC)c1 (configuration not stated),Inhibition,Staphylococcus aureus,-6.11%
same,Inhibition,Escherichia coli,-4.44%
CC(=O)Oc1ccc(C=C2N=C(C)OC2=O)cc1,Inhibition,Staphylococcus aureus,8.81%
same,Inhibition,Escherichia coli,9.02%
CCOC(=O)N/N=C/c1ccccc1,Inhibition,Staphylococcus aureus,-2.34%
same,Inhibition,Escherichia coli,-1.06%
N#CC1=C(N)Oc2c(ccc3ccccc23)C1c1ccccc1 (configuration not stated),Inhibition,Staphylococcus aureus,23.38%
same,Inhibition,Escherichia coli,-4.89%
COc1nc2nc3c(c(N)c2cc1C#N)CN(Cc1ccccc1)CC3,Inhibition,Staphylococcus aureus,9.36%
same,Inhibition,Escherichia coli,4.83%
C#CCN(C)c1nc(N)c(C#N)cc1C#N,Inhibition,Escherichia coli; 32 ug/mL,-6.57% and -4.54%
N#CC1=C(Cl)Oc2c(ccc3ccccc23)C1c1cccc([N+](=O)[O-])c1 (configuration not stated),Inhibition,Staphylococcus aureus,9.83%
same,Inhibition,Escherichia coli,-16.88%
COc1ccc2c(c1)cc(CN(C)C)n2C,Inhibition,Staphylococcus aureus,-0.93%
same,Inhibition,Escherichia coli,-1.4%
NNC(=O)C1(NC(=O)c2ccccc2)CC1c1cccc(O)c1 (configuration not stated),Inhibition,Staphylococcus aureus,12.61%
same,Inhibition,Escherichia coli,5.57%
CC(=O)CC(=O)N1[C@@H]2C[C@H]3CCC2(CS1(=O)=O)C3(C)C,Inhibition,Staphylococcus aureus,27.16%
same,Inhibition,Escherichia coli,7.75%
CN(C)c1nc(Cl)c(C#N)c(-c2ccccc2)c1C#N,Inhibition,Staphylococcus aureus,-17.89%
same,Inhibition,Escherichia coli,-6.44%
N#CC1=C(N)Oc2c(ccc3ccccc23)C1c1ccc(Cl)c(Cl)c1 (configuration not stated),Inhibition,Staphylococcus aureus,0.79%
same,Inhibition,Escherichia coli,0.95%
Nc1c2c(nc3c1C(c1c(Cl)cccc1Cl)c1ccc4ccccc4c1O3)CCCC2 (configuration not stated),Inhibition,Staphylococcus aureus,2.04%
same,Inhibition,Escherichia coli,3.11%
N#CC1=C(Cl)Oc2c(ccc3ccccc23)C1c1ccc([N+](=O)[O-])cc1 (configuration not stated),Inhibition,Staphylococcus aureus,7.21%
same,Inhibition,Escherichia coli,-24.25%
N#CC1=C(Cl)Oc2c(ccc3ccccc23)C1c1ccccc1[N+](=O)[O-] (configuration not stated),Inhibition,Staphylococcus aureus,15.73%
same,Inhibition,Escherichia coli,-14.23%
CC#CCN(Cc1ccccc1)c1nc(N)c(C#N)c(-c2ccccc2)c1C#N,Inhibition,Staphylococcus aureus,17.54%
same,Inhibition,Escherichia coli,-2.98%
CCOC(=O)C1=C(C)OC(N)=C(C#N)C1c1ccc(OC)c(OC)c1 (configuration not stated),Inhibition,Staphylococcus aureus,21.72%
same,Inhibition,Escherichia coli,-10.4%
N#CC1=C(N)Oc2c(ccc3ccccc23)C1c1ccc(O)cc1 (configuration not stated),Inhibition,Staphylococcus aureus,21.57%
same,Inhibition,Escherichia coli,-18.15%
NNC(=O)CCc1c[nH]c2ccccc12,Inhibition,Staphylococcus aureus,1.93%
same,Inhibition,Escherichia coli,6.66%
CCOC(=O)c1c(C)nc2nc3c(c(N)c2c1-c1ccccc1OC)CCCCC3,Inhibition,Staphylococcus aureus,5.11%
same,Inhibition,Escherichia coli,-17.67%
CN(N=O)C(=O)NC1(C(=O)O)CC1c1ccccc1 (configuration not stated),Inhibition,Staphylococcus aureus,15%
same,Inhibition,Escherichia coli,11.14%
COc1ccc(C2C(C#N)=C(N)Oc3ccc4ccccc4c32)cc1 (configuration not stated),Inhibition,Staphylococcus aureus,37.68%
same,Inhibition,Escherichia coli,-4.54%
COc1ccc2cc(C3C(C(C)=O)=C(C)Oc4nc5c(c(N)c43)CCCCC5)c(Cl)nc2c1 (configuration not stated),Inhibition,Staphylococcus aureus,26.1%
same,Inhibition,Escherichia coli,15.71%
Cl.ClCCCCCN1CCCCC1,Inhibition,Staphylococcus aureus,7.58%
same,Inhibition,Escherichia coli,1.26%
COc1nc(N)c(C#N)c(-c2ccccc2)c1C#N,Inhibition,Staphylococcus aureus,26.81%
same,Inhibition,Escherichia coli,-3.07%
COc1cccc(C2C(C#N)=C(N)Oc3c2ccc2ccccc32)c1 (configuration not stated),Inhibition,Staphylococcus aureus,23.52%
same,Inhibition,Escherichia coli,-8.01%
COc1ccc(CNNC(=O)c2cc3ccccc3[nH]2)cc1,Inhibition,Staphylococcus aureus,2.37%
same,Inhibition,Escherichia coli,-1.53%
COc1ccc2nc(Cl)c(C=O)cc2c1,Inhibition,Staphylococcus aureus; 32 ug/mL,19.77% and 20.88%
same,Inhibition,Escherichia coli; 32 ug/mL,18.53% and 18.96%
Cc1nc(NCc2ccccc2)c2cnn(-c3ccccc3)c2n1,Inhibition,Staphylococcus aureus,7.38%
same,Inhibition,Escherichia coli,5.64%
COc1ccc(C2C(C#N)=C(N)Oc3c2ccc2ccccc32)cc1OC (configuration not stated),Inhibition,Escherichia coli,-16.13%
Cc1ccc(C(O)SNNc2nc(C)nc3c2c(C)nn3-c2ccccc2)cc1 (configuration not stated),Inhibition,Staphylococcus aureus,4.03%
same,Inhibition,Escherichia coli,5.46%
N#Cc1c(-c2cccc([N+](=O)[O-])c2)c2ccc3ccccc3c2oc1=O,Inhibition,Escherichia coli; 32 ug/mL,-5.38% and -17.97% and -15.63%
COc1cccc(C2c3c(ccc4ccccc34)OC(=N)C2(Br)C#N)c1 (configuration not stated),Inhibition,Escherichia coli; 32 ug/mL,-22.74% and -4.85%
CC(C(=O)O)c1c[nH]c2ccccc12 (configuration not stated),Inhibition,Staphylococcus aureus,5.61%
same,Inhibition,Escherichia coli,8.04%
O=C(Cc1c[nH]c2ccccc12)NN=Cc1ccccc1,Inhibition,Staphylococcus aureus,3.3%
same,Inhibition,Escherichia coli,-3.03%
Cc1cc(Br)cc(C)c1NC=C(C#N)C#N,Inhibition,Staphylococcus aureus,7.73%
same,Inhibition,Escherichia coli,12.6%
COc1ccccc1C1C(C#N)=C(N)Oc2[nH]nc(C)c21 (configuration not stated),Inhibition,Staphylococcus aureus,9.32%
same,Inhibition,Escherichia coli,14.43%
CCOc1nc2nc(CCc3ccccc3)ccc2c(-c2ccccc2)c1C#N,Inhibition,Staphylococcus aureus,14.64%
same,Inhibition,Escherichia coli,-39.9%
CNC(=O)c1cc2cc(OC)ccc2[nH]1,Inhibition,Staphylococcus aureus,5.66%
same,Inhibition,Escherichia coli,-0.98%
COc1nc(NC(C)=O)c(C#N)c(-c2ccccc2)c1C#N,Inhibition,Staphylococcus aureus,21.1%
same,Inhibition,Escherichia coli,-7.58%
